# Results filed as inconclusive are left out. A number with no mark means an inactive call. Calls come from the whole dose curve; as a rule, active = well fitted curve in the direction sought with a large enough effect (not every such curve was filed as active); inconclusive = small, poorly fitted or top-dose-only effect, or effect the other way, or another doubt; inactive = no such curve, though single readings can be large or run the other way.
# Test: Cell viability assay for measurement of the protective activity of small molecules against cell death caused by Zika virus infection in human neural progenitor cells (hNPCs);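 note: 0% = ZIKV-infected cells without compound and 100% = uninfected cells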
# Conditions: hNPC ZIKV-induced death protection, ATP luminescence, 72 h; series mostly up to 46.1 µM; protection, negative = more death: at the top concentration
# Source text: National Center for Advancing Translational Sciences [NCATS] Johns Hopkins University School of Medicine Florida State University Assay Overview: Zika virus infection causes cell death in certain cell types including human neural progenitor cells (hNPCs), astrocytes, and astrocytoma cell line (SNB-19). This cell viability assay measures the ATP content (level) in human neural progenitor cells (hNPCs) using a luminescence readout that is proportional to viable cell numbers. Decrease in the luminescence signal after Zika virus infection indicates the cell death caused by Zika virus. Small molecule inhibitors […] the decreased luminescence signal after Zika virus infection, indicating the protective effect of that small molecule on the cell death caused by Zika virus infection. This observed protective effect of small molecules against Zika virus induced cell death may result from inhibition of virus replication or cellular response to the virus infection.
# Assay Protocol Summary: The medium for hNPCs consists of DMEM/F12, N2 supplement (ThermoFisher, Cat.# 17502048), NEAA (ThermoFisher, Cat. # 11140050), 2 ug/ml heparin, 2 uM cyclopamine, and B27 (ThermoFisher, Cat. # 17504044). The ATP content assay kit (PerkinElmer, Cat.# 6016731) was used to determine cell viability. The reagent was reconstituted and prepared as described by the manufacturer. Cells were seeded in 384- or 1536-well assay plates and cultured at 37 C with 5% CO2 for 16 to 20 hours. The typical cell seeding density in the 1536-well plate assay is 350 cells/well in 3 ul medium for hNPCs in the tissue cultured treated/PDL coated plates. Compounds were added to cells and incubated for one hour before addition of ZIKV solution to cells (2 FFU/cell). After incubation at 37 C with 5% CO2 for 72 hours, the reagent mixture of the ATP content assay kit was added to each well, followed by incubation at room temperature for 10 minutes. The luminescence intensity of the assay plates was measured using a ViewLux plate reader (PerkinElmer). […] The percentage inhibitions of the decreased cell viability by small molecule inhibitors were then calculated.
row,SMILES,"protection, negative = more death"
1,Cc1c(N)c(=O)n(-c2ccccc2)n1C,-5.6%
2,Cc1ccc(C(=O)c2ccc(CC(=O)O)n2C)cc1,-31.2%
3,O=c1c2ccccc2nc2n1CCc1c-2[nH]c2ccccc12,-32.5%
4,CCCCC1C(=O)N(c2ccccc2)N(c2ccc(O)cc2)C1=O (stereo not given),-76.6%
5,Nc1nc2ccc([N+](=O)[O-])cc2s1,-22.2% [at 88.3 µM]
6,O=C(Oc1ccccc1)c1cccc(C(=O)Oc2ccccc2)c1,-16.5% [at 96.3 µM]
7,O=c1c(-c2ccc(O)cc2)coc2cc(OC3O[C@H](CO)[C@H](O)[C@H](O)[C@H]3O)cc(O)c12 (stereo not given in full),-70.7%
8,CCCCCCOc1ccccc1C(N)=O,4.91%
9,N#C/C(=C\c1ccc(O)c(O)c1)C(=O)Nc1ccccc1,-61.2%
10,Nc1ncnc2c1ncn2[C@@H]1O[C@@H](CO)[C@H](O)[C@H]1O,-14.4% [at 23.8 µM]
11,CCN1CCC(n2cc(CNc3cc(Cl)c4ncc(C#N)c(Nc5ccc(F)c(Cl)c5)c4c3)nn2)CC1,-77.7%
12,CC(C(=O)O)c1ccc2c(c1)[nH]c1ccc(Cl)cc12 (stereo not given),8.12%
13,CN1CCN(c2cc3c(nn2)Oc2ccccc2N3C)CC1,8.35% [at 23.8 µM]
14,Cc1csc(NC(=O)c2sc3nc4c(c(C(F)(F)F)c3c2N)CCC4)n1,-75.6%
15,C[C@@H](O[C@H]1OCCN(Cc2n[nH]c(=O)[nH]2)[C@@H]1c1ccc(F)cc1)c1cc(C(F)(F)F)cc(C(F)(F)F)c1,-76.8%
16,Cc1cc(O)c2c(c1)C(=O)c1cc(O)cc(O)c1C2=O,-8.67%
17,CC(C)Oc1ccc2c(=O)c(-c3ccccc3)coc2c1,-49.1%
18,NC1CCC(Nc2nc(Nc3ccc(C(=O)N4CCCCC4)cc3)c3ncn(-c4cccc(F)c4)c3n2)CC1 (stereo not given),-79.2%
19,CC(=NNC(=S)N1CCC1)c1ccccn1,-76.1%
20,COc1cccc(-c2ccc(NC(=O)C3=C(C(=O)O)CCC3)c(F)c2)c1,-16.9%

row,SMILES,"protection, negative = more death"
1,O=C1c2ccccc2C(=O)c2c1ccc(O)c2O,-21.6%
2,CCCSc1ccc2nc(NC(=O)OC)[nH]c2c1,-53.9%
3,O=c1oc2cc(O)ccc2s1,-37.6%
4,Oc1ccc(/C=C/c2cc(O)cc(O)c2)cc1,-73.8%
5,c1ccc(CCNc2nc(-c3ccccc3)cs2)cc1,-7.96%
6,CC(C(=O)O)c1ccc(C(=O)c2ccccc2)s1 (stereo not given),-7.59%
7,COc1ccc(-c2coc3cc(O)ccc3c2=O)cc1,-49.1%
8,O=C(Nc1ncc([N+](=O)[O-])s1)c1cccs1,-40.1%
9,O=C1C[C@@H](c2ccc(O)cc2)Oc2cc(O)cc(O)c21,-22.1%
10,CCCCCNC(=O)N1CCC(CN(Cc2ccc(Cl)cc2)Cc2ccc([N+](=O)[O-])s2)C1 (stereo not given),-69.1%
11,Nc1ccc2c(c1)CN1C(=O)c3ccccc3C1=N2,-60.2% [at 23.8 µM]
12,O=C(O)c1cc([N+](=O)[O-])ccc1NCCCc1ccccc1,-2.84%
13,Cc1c(NC(=O)c2ccc(C(C)(C)C)cc2)cccc1-c1cn(C)c(=O)c(Nc2ccc(C(=O)N3CCOCC3)cc2)n1,-49.7%
14,CCCC(=O)OC[C@@H](OC(=O)CCC)[C@@H](OC(=O)CCC)[C@H](Cn1c2nc(=O)[nH]c(=O)c-2nc2cc(C)c(C)cc21)OC(=O)CCC,-47.2%
15,CNC(=O)c1ccccc1Sc1ccc2c(/C=C/c3ccccn3)n[nH]c2c1,-66.1%
16,CN(C)c1cc(NC(=O)CNC(C)(C)C)c(O)c2c1C[C@@H]1C[C@H]3[C@H](N(C)C)C(=O)C(C(N)=O)=C(O)[C@@]3(O)C(=O)C1=C2O,-8.43%
17,O=C(O)[C@@H](c1ccc(OCc2ccc3ccccc3n2)cc1)C1CCCC1,-1.95%
18,O=C(O)Cc1ccc(-c2ccccc2)cc1,-0.374%
19,CCCCCCCC/C=C/C(=O)O,-1.9%
20,CC(=Cc1ccccc1)C=C1SC(=S)N(CC(=O)O)C1=O,-16.5%

# — PubChem BioAssay AID1224852 (National Center for Advancing Translational Sciences (NCATS), 2016)
